Screening data (PubChem)
Only some compounds are listed: those with a hit (about 6.2% of all), similar ones and a draw of the others.
ATXN2 expr inh – Primary qHTS for Inhibitors of ATXN expression. HEK-293 ATXN2-luciferase reporter, luminescence, 24 h. Potency, µM (series often up to 57 µM), without a hit: at the top dose activity change, negative = inhibition, most hits filed as inhibitors. 360,000 tested, 0.72% active. AID 1745845, 2022; also: % is scaled to controls: 0 for no effect and ±100 for the full control effect; nearly all actives have a fitted effect of over 55% in size
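qHTS (up to 57 uM final) was run with 24 h compound exposure of reporter cells at 37 °C. Each well was multiplexed: SteadyGlo luminescence measured ATXN2-luciferase expression after a fluorogenic Gly-Phe-AFC viability readout (25 uM final).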
HT1080-NT tox – qHTS for induction of synthetic lethality in tumor cells producing 2HG: qHTS for the HT-1080-NT fibrosarcoma cell line; Potency, µM (titrated, usually from 46.1 µM), without a hit: top-dose activity, negative = less viability, hits mostly cytotoxic; AID 686970, 2013; 360,000 tested, 1.6% active; HT-1080-NT fibrosarcoma viability, CellTiter-Glo ATP luminescence, 48 h;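 also: NT is the 2HG producing partner of a matched IDH1 knockdown line; 0% = DMSO-treated cells and -100% = media-only wells without cells; nearly all actives have a fitted effect of over 55% in size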
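Compounds were tested in concentration-response format on HT-1080-NT cells for 48 hours at 37 degrees C. Cell viability came from CellTiter-Glo luminescence; curves were classified by r2, response magnitude and activity.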
KB-V1 cytotox – qHTS assay for MDR1-selective chemotherapeutics: Primary screen using the drug-selected MDR subline cells KB-V1; Potency, µM (titrated, usually from 46.1 µM), hits mostly cytotoxic; AID 1347076, 2019; KB-V1 MDR cells viability, CellTiter-Glo, 72 h; 400,000 tested, 3.4% active; also: % is scaled to controls: 0 for no effect and ±100 for the full control effect; nearly all actives have a fitted effect of over 60% in size
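Luminescent ATP read-out (CellTiter-Glo, 10 min) measures survival of drug-selected KB-V1 MDR cells after 72 h, 37 degrees C compound exposure. Medium: phenol-red-free DMEM, 10% FBS. Values from fitted concentration-response curves.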
HT1080 IDH1KD tx – qHTS for induction of synthetic lethality in tumor cells producing 2HG: qHTS for the HT-1080-IDH1KD cell line | HT-1080 IDH1 knockdown viability, ATP luminescence, 48 h | 360,000 tested, 2% active | Potency, µM (series often up to 46.1 µM), for inactives: top-dose activity, negative = toxicity, usual class: cytotoxic | AID 686971, 2013;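 also: 0% = DMSO wells and -100% = cell-free medium wells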
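HT-1080-IDH1KD cells (IDH1 knocked down), 750/well in RPMI with 5% FBS, treated with compound 48 h at 37 degrees C. Viability by CellTiter-Glo luminescence, normalised to DMSO and no-cell wells; concentration-response curves classed.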
ATXN viability – Viability Counterscreen for Primary qHTS for Inhibitors of ATXN expression; 400,000 tested, 0.49% active; AID 651635, 2014; S2 cells (HEK-293 line with an ATXN2-luciferase reporter) viability, CellTiter-Fluor protease fluorescence, 24 h; Potency, µM (doses to about 56.7 µM), most hits filed as cytotoxic; also: nearly all actives have a fitted effect of over 40% in size
KB-3-1 cytotox – qHTS assay for MDR1-selective chemotherapeutics: Primary screen using the parental adenocarcinoma cell KB-3-1 | KB-3-1 viability, CellTiter-Glo ATP luminescence, 72 h | Potency, µM (series often up to 46.1 µM), most hits filed as cytotoxic | 400,000 tested, 1.4% active; also: % is scaled to controls: 0 for no effect and ±100 for the full control effect; nearly all actives have a fitted effect of over 60% in size
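Cytotoxicity measured as CellTiter-Glo luminescence after 72 h at 37 C. Compound titrations were pinned onto drug-naive KB-3-1 parental adenocarcinoma cells grown in DMEM with 10% FBS, and normalized data fitted to concentration-response curves.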
* marks the source's active call; other numbers are inactive results; i = inactive; ? = inconclusive; · = not tested or not shown; ! = repeats disagree; [ ] = dose if it differs, or a comment. Calls follow the shape of the dose curve; as a rule, active = well fitted curve in the direction sought with a large enough effect; inconclusive = small, poorly fitted or top-dose-only effect, or another doubt; inactive = no such curve, though single readings can be large; an effect the other way counts as inactive or inconclusive. Potency is read from the fitted curve at half-maximal effect.

SMILES | ATXN2 expr inh | HT1080-NT tox | KB-V1 cytotox | HT1080 IDH1KD tx | ATXN viability | KB-3-1 cytotox
Cc1ccccc1OCc1nc2ccc(S(=O)(=O)N3CCOCC3)cc2[nH]1 | -4.1% | -9.0% | 20.6µM* | 1.6% | i | i
CCCCNCC(O)(c1ccc(Cl)cc1)c1ccc(Cl)cc1 | ? | ? | i | 18.4µM* | ? | i
CCNC(=O)Nc1ccc2ncc(Nc3ccc(C)cc3)nc2n1 | -23.6% | · | · | · | · | ·
Cc1ccc(S(=O)(=O)N2CCN(C(=O)c3c(C)nn(-c4ccccc4)c3Cl)CC2)cc1 | -2.2% | -1.4% | 10.3µM* | 20.0% | i | i
Cc1ccc(SCC(=O)OCC(=O)N(CC(C)C)c2c(N)n(Cc3ccccc3)c(=O)[nH]c2=O)c(C)c1 | -31.2% | ? | i | 23.1µM* | i | i
CCN(CC)C(=O)Oc1ccc2c(=O)c(-c3ccc(OC)cc3)coc2c1 | 3.4% | -13.0% | 11.6µM* | 3.9% | i | ?
CCOc1ccccc1NC(=O)CN(c1cc(C)cc(C)c1)S(=O)(=O)c1c(C)noc1C | -4.8% | 14.9% | ? | -2.4% | i | i
CCN(CC)c1ccc(/C=N/NC(=O)c2cccc(S(=O)(=O)N3CCOCC3)c2)cc1 | -9.7% | -2.3% | i | -24.4% | i | i
CCOC(=O)C1C(C(=O)OCC)C1(c1ccccc1)c1ccccc1 (centres undefined) | -27.1% | 10.0% | 10.3µM* | 3.4% | i | i
Cc1c(Br)c(C(=O)NCc2cc3cc(Cl)ccc3[nH]2)nn1C | 1.0% | -28.5% | i | ? | i | i
CCc1nc2ccc(C(=O)N3CCN(c4ccccc4)CC3)cn2c1N(C)CCC(C)C | -0.9% | ? | 23.1µM* | 6.51µM* | i | ?
O=C(Cn1c(=O)c2sccc2n(Cc2cccc([N+](=O)[O-])c2)c1=O)NCCc1ccccc1 | -5.4% | -11.6% | 8.2µM* | ? | i | i
CCCCNc1nc(NCc2ccccc2)nc2ccccc12 | 22.4µM* | ? | ? | 16.4µM* | 31.6µM* | ?
CN(Cc1ccccc1)S(=O)(=O)c1cc(Br)cc2c1N(C(=O)C1CC1)CC2 | -17.9% | · | i | · | ? | i
O=C(CCS(=O)(=O)c1ccccc1)Nc1nc(-c2ccc(F)cc2)cs1 | -6.5% | ? | i | 20.6µM* | i | i
C/C(=N/NC(=O)c1ccccn1)c1ccc(O)cc1 | · | -0.3% | i | -4.8% | i | i
COc1ccccc1OCCCn1cc(C#N)c2ccccc21 | -10.0% | 0.3% | 5.17µM* | -0.1% | i | 11.6µM*
Cc1cc(C(C)Nc2ccccc2)c2nc(N3CCOCC3)cc(=O)n2c1 (centres undefined) | 4.1% | · | · | · | · | ·
C=CCOc1c(Cl)cc(CNc2ccc(N(C)C)cc2)cc1OC | 27.1% | -15.0%[9.24 µM] | 5.17µM* | 15.8µM* | ? | ?
Cc1ccc(CNC(=O)C2CCCN(c3nn4cc(-c5ccc(C)cc5)nc4s3)C2)cc1 (centres undefined) | · | · | i | · | · | i
Cc1ccccc1CN1CCCC(C(=O)Nc2ccc(-c3ccn[nH]3)cc2)C1 (centres undefined) | -14.8% | -10.0% | 11.6µM* | ? | i | ?
CCCc1c(C)c2cc(C)ccc2[nH]c1=O | 4.1% | 3.2% | 4.11µM* | -0.3% | i | ?
Cc1ccc(C)c(S(=O)(=O)N2CCN(C(=O)C3CCN(C(=O)c4ccc(F)cc4)CC3)CC2)c1 | 5.4% | 0.1% | 7.31µM* | -0.7% | i | i
Cc1n[nH]c(C)c1S(=O)(=O)N(CC(=O)NCc1ccccc1Cl)c1ccc(C(C)C)cc1 | ? | · | i | · | 31.6µM* | i
CCC(CC)NC(=O)CON=C1c2ccccc2-c2ccccc21 | ? | -28.4% | 23.1µM* | -22.0% | i | i
SMILES | ATXN2 expr inh | HT1080-NT tox | KB-V1 cytotox | HT1080 IDH1KD tx | ATXN viability | KB-3-1 cytotox
COc1cc2ncnc(Nc3ccc(F)c(Cl)c3)c2cc1NC(=O)C=CCN1CCCCC1 | 30.6µM* | · | · | · | · | ·
C[n+]1cc(-c2ccccc2)n2c1CCCCC2 | -7.9% | -2.6% | i | 4.3% | i | ?
COc1ccccc1CN1CCCC(n2cc(C(=O)N3CCCC3)nn2)C1 (centres undefined) | · | · | · | · | i | ·
COc1ccc(-c2ccc(C(=O)N3CCc4c(cnc(C)c4CNS(=O)(=O)N(C)C)C3)o2)cc1 | · | · | · | · | i | ·
Cc1cccnc1C(NC(=O)C1CCN(CCOc2ccc(Cl)cc2Cl)CC1)c1ccc(Cl)cc1 (centres undefined) | 20µM* | -0.3% | ? | 7.8% | 25.1µM* | ?
CCOC(=O)c1c(NC(=O)/C=C/c2ccc3c(c2)OCO3)sc(C)c1CC | -18.2% | -1.8% | i | -5.7% | i | 20.6µM*
Cc1ccc(Cn2c(C)c(C(=O)NCC(C)C)sc2=O)cc1 | 9.6% | 3.2% | 13µM* | -0.9% | i | i
COc1ccc(CC2(CO)CCN(Cc3ccc4c(c3)CCO4)CC2)cc1 | -25.5% | ? | ? | 20.6µM* | · | i
CC(C)C(=O)NC(c1ccc(Cl)cc1Cl)c1ccc2cccnc2c1O (centres undefined) | · | ? | i | ? | ? | i
O=C(NCc1ccco1)c1ccc2c(c1)N(Cc1ccc(F)cc1)C(=O)c1ccccc1S2=O (centres undefined) | -10.8% | · | i | · | i | i
Cc1cc2c(c(/C=C/C(=O)c3ccccc3)c1)OC1(C=C2)Oc2ccccc2C(=O)N1C (centres undefined) | ? | ? | ? | ? | ? | 16.4µM*
O=[N+]([O-])c1ccc(/C=N/Nc2nc(N3CCCC3)nc(N3CCCC3)n2)o1 | -10.6% | ? | 20.6µM* | ? | ? | i
Cc1ccc(CNC(=O)CCCCn2c(=O)c3ccccc3n(Cc3c(C)cc(C)cc3C)c2=O)cc1 | -8.0% | · | i | · | i | i
Cc1ccc(NC(=O)CCSc2nc(-c3ccco3)cc(C(F)(F)F)n2)cc1F | 6.4% | · | i | · | i | i
NC(Cc1ccc(F)cc1)c1csc(Nc2cc(Oc3ccccc3)ncn2)n1 (centres undefined) | ? | ? | ? | 16.4µM* | 28.2µM* | ?
COc1cccc(C2CC(c3c(-c4ccccc4)c4cc(Cl)ccc4[nH]c3=O)=NN2S(C)(=O)=O)c1OC (centres undefined) | ? | ? | ? | 18.4µM* | i | ?
Cc1onc(-c2ccccc2Cl)c1C(=O)Oc1ccccc1F | · | · | i | · | · | i
